According to PubChem BioAssay (NCATS):
Inconclusive results are not listed. A call without a number means that no potency is given here. The source made the active and inactive calls. The call rests on the fitted dose curve; in most records, active means well fitted curve in the direction sought with a large enough effect; inconclusive means small, poorly fitted or top-dose-only effect, or another doubt; inactive means no such curve, though single readings can be large; an effect the other way counts as inactive or inconclusive.

Experiments:
[1] = qHTS of pediatric cancer cell lines to identify multiple opportunities for drug repurposing: Primary screen for TC32 cells (AID 1347089); further: nearly all actives have a fitted effect of over 60% in size; further: potency means the concentration at half of the fitted maximal effect
Summary of the method: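 TC32 cells, 500-1,000/well in growth medium, compound-treated 48 h at 37 °C; viability from CellTiter-Glo luminescence. Primary screen: MIPE 11-point (0.78 nM–46 µM final), NPC 8-point (0.59 nM–46 µM final); confirmatory at 11-point dilutions.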

[2] = qHTS of pediatric cancer cell lines to identify multiple opportunities for drug repurposing: Primary screen for DAOY cells (AID 1347090); further: nearly all actives have a fitted effect of over 55% in size; further: potency means the concentration at half of the fitted maximal effect
Summary of the method: (§1)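 Cell viability, CellTiter-Glo luminescence; 500-1,000 cells/well, 8- or 11-point titration, 48 h compound exposure at 37 degrees C, 5% CO2. Controls: DMSO neutral, bortezomib 2.3 µM final as positive.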

[3] = qHTS of pediatric cancer cell lines to identify multiple opportunities for drug repurposing: Primary screen for SJ-GBM2 cells (AID 1347091); further: potency means the concentration at half of the fitted maximal effect
Summary of the method: as §1

[4] = qHTS of pediatric cancer cell lines to identify multiple opportunities for drug repurposing: Primary screen for SK-N-MC cells (AID 1347093); further: potency means the concentration at half of the fitted maximal effect
Summary of the method: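 Metabolically active cells were quantified by ATP-dependent luminescence (CellTiter-Glo, 15 min at room temperature) following 48 h treatment. Cells had been plated at 500-1,000 per well and settled for 5 h beforehand.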

[5] = qHTS of pediatric cancer cell lines to identify multiple opportunities for drug repurposing: Primary screen for BT-37 cells (AID 1347094); further: potency means the concentration at half of the fitted maximal effect
Summary of the method: (§2)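 Following a 5-hour attachment period, cells at 500-1,000/well received compounds and were cultured for 48 hours. CellTiter-Glo was added and luminescence read to estimate viable, metabolically active cells.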

[6] = qHTS of pediatric cancer cell lines to identify multiple opportunities for drug repurposing: Primary screen for NB-EBc1 cells (AID 1347095); further: potency means the concentration at half of the fitted maximal effect
Summary of the method: as §2

[7] = qHTS of pediatric cancer cell lines to identify multiple opportunities for drug repurposing: Primary screen for U-2 OS cells (AID 1347096); further: nearly all actives have a fitted effect of over 50% in size
Summary of the method: (§3)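 Cells (500-1,000/well) rested 5 h, then received compounds for 48 h; metabolically active cells were measured by CellTiter-Glo luminescence. Final concentrations spanned up to 46 µM (MIPE, 11-point) or 0.59 nM-46 µM (NPC, 8-point) in primary screens, 11-point in follow-ups.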

[8] = qHTS of pediatric cancer cell lines to identify multiple opportunities for drug repurposing: Primary screen for Saos-2 cells (AID 1347097); further: nearly all actives have a fitted effect of over 40% in size; further: potency means the concentration at half of the fitted maximal effect
Summary of the method: as §2

[9] = qHTS of pediatric cancer cell lines to identify multiple opportunities for drug repurposing: Primary screen for NB1643 cells (AID 1347099); further: nearly all actives have a fitted effect of over 50% in size; further: potency means the concentration at half of the fitted maximal effect
Summary of the method: as §2

[10] = qHTS of pediatric cancer cell lines to identify multiple opportunities for drug repurposing: Primary screen for LAN-5 cells (AID 1347100); further: potency means the concentration at half of the fitted maximal effect
Summary of the method: as §3

[11] = qHTS of pediatric cancer cell lines to identify multiple opportunities for drug repurposing: Primary screen for A673 cells (AID 1347092); further: nearly all actives have a fitted effect of over 45% in size; further: potency means the concentration at half of the fitted maximal effect
Summary of the method: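 A673 cells (500-1,000 cells/well) were treated 48 hours at 37 degrees C with compounds at 11-point (0.78 nM to 46 µM) or 8-point (0.59 nM to 46 µM) dilutions. Viability read by CellTiter-Glo luminescence; concentration-response curves fitted.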

[12] = qHTS of pediatric cancer cell lines to identify multiple opportunities for drug repurposing: Primary screen for BT-12 cells (AID 1347101); further: nearly all actives have a fitted effect of over 25% in size; further: potency means the concentration at half of the fitted maximal effect
Summary of the method: as §3

[13] = qHTS of pediatric cancer cell lines to identify multiple opportunities for drug repurposing: Primary screen for SK-N-SH cells (AID 1347098); further: nearly all actives have a fitted effect of over 65% in size; further: potency means the concentration at half of the fitted maximal effect
Summary of the method: as §3

Structure (SMILES) | Potency [1] | Potency [2] | Potency [3] | Potency [4] | Potency [5] | Potency [6] | Potency [7] | Potency [8] | Potency [9] | Potency [10] | Potency [11] | Potency [12] | Potency [13]
O=C(NCCc1c[nH]c2ccccc12)c1cccnc1 | inactive | inactive | inactive | inactive | inactive | inactive | inactive | inactive | inactive | inactive |  |  | 
CO[C@]12C[C@@H](COC(=O)c3cncc(Br)c3)CN(C)[C@@H]1Cc1cn(C)c3cccc2c13 | inactive | inactive |  | inactive | inactive | inactive | inactive | inactive | inactive | inactive | inactive | inactive | 
O=C(N/N=C/c1ccc([N+](=O)[O-])o1)c1ccc(O)cc1 |  |  |  |  |  |  | inactive | inactive |  |  |  | 13.8 µM (active) | 
CCCCCCCCNC(C)C(O)c1ccc(SC(C)C)cc1 (stereo unspecified) | inactive |  |  | 16.8 µM (active) | 27.6 µM (active) |  |  | 23.7 µM (active) |  |  |  |  | 15.4 µM (active)
CC[C@]12CCCN3CCc4c(n(c5ccccc45)C(=O)C1)[C@@H]32 |  |  | 5.96 µM (active) | 5.96 µM (active) |  | 1.88 µM (active) |  | 13.3 µM (active) | inactive |  | 10.6 µM (active) |  | 
O=C1c2cccc3c2[C@H](CCC3)CN1[C@@H]1CN2CCC1CC2 | inactive |  |  |  |  | inactive | inactive | inactive | inactive |  | inactive | inactive | 
CCNC(=O)NCc1cccc(Cl)c1 | inactive | inactive |  | inactive | inactive | inactive | inactive |  | inactive | inactive | inactive | inactive | 
CCCCCN=C(N)N/N=C/c1c[nH]c2ccc(OC)cc12 |  |  |  |  | 24.6 µM (active) |  |  |  |  |  |  | 13.8 µM (active) | 4.33 µM (active)
CCN(CC)CCOC(=O)C1(c2ccccc2)CCCC1 | inactive | inactive | inactive | inactive | inactive | inactive | inactive | inactive | inactive | inactive |  | inactive | inactive
CCOC(=O)c1ccc(N)cc1 | inactive | inactive |  | inactive | inactive | inactive | inactive |  | inactive | inactive | inactive | inactive | inactive
CN1CCN(CCC(=O)N2c3ccccc3Sc3ccc(C(F)(F)F)cc32)CC1 | inactive | inactive |  | 29.9 µM (active) |  |  | inactive |  |  | 26.6 µM (active) |  |  | 
O[C@@H](c1cc(C(F)(F)F)nc2c(C(F)(F)F)cccc12)[C@H]1CCCCN1 |  |  |  |  |  |  |  | 21.1 µM (active) |  |  |  | 15.5 µM (active) | 30.7 µM (active)
Oc1ccc(Cl)cc1Cc1cc(Cl)ccc1O |  | 21.1 µM (active) |  |  | 19.5 µM (active) |  |  | 8.41 µM (active) | 9.44 µM (active) |  |  | 27.6 µM (active) | 17.2 µM (active)
CCCCOC(=O)CC(CC(=O)OCCCC)(OC(C)=O)C(=O)OCCCC | inactive | inactive | inactive | inactive | inactive | inactive | inactive | inactive | inactive | inactive |  | inactive | 
CCCCC(CC)CN1CN(CC(CC)CCCC)CC(C)(N)C1 (stereo unspecified) | inactive |  | inactive |  | inactive | inactive |  |  | inactive | inactive | inactive |  | inactive
CCN(CC)CCOC(=O)C(Cc1cccc2ccccc12)CC1CCCO1 (stereo unspecified) | inactive | inactive | inactive |  | inactive | inactive | inactive |  | inactive | inactive |  | inactive | inactive
CCCCCCCCCCC[C@@H](C[C@@H]1OC(=O)[C@H]1CCCCCC)OC(=O)[C@H](CC(C)C)NC=O | inactive |  |  |  | inactive |  | inactive |  | inactive | inactive |  | inactive | inactive
NCCNC(=O)c1ccc(Cl)cn1 | inactive | inactive | inactive | inactive | inactive | inactive | inactive | inactive | inactive | inactive |  | inactive | inactive
CC(=O)Nc1ccc(OCC(O)CNC(C)C)cc1 (stereo unspecified) | inactive |  | inactive |  | inactive | inactive | inactive | inactive |  | inactive | inactive | inactive | 
CCN(CC)CCNc1ccc(CO)c2sc3ccccc3c(=O)c12 |  |  |  | 21.1 µM (active) | 17.4 µM (active) | 7.5 µM (active) |  |  | 16.8 µM (active) | 13.3 µM (active) |  |  | 17.2 µM (active)
CC(=O)OC[C@H]1O[C@@H](n2ncc(=O)[nH]c2=O)[C@H](OC(C)=O)[C@@H]1OC(C)=O |  |  |  | 0.335 µM (active) |  | 23.7 µM (active) | inactive | 4.22 µM (active) |  |  |  |  | inactive
CN(C)C(=O)Nc1ccc(Cl)c(Cl)c1 | inactive | inactive |  | inactive |  | inactive | inactive | inactive | inactive | inactive | inactive | inactive | 
FC1(F)C(F)(F)C(F)(F)C2(F)C(F)(F)C(F)(F)C(F)(F)C(F)(F)C2(F)C1(F)F (stereo unspecified) | inactive |  | inactive | inactive | inactive | inactive | inactive | inactive | inactive | inactive |  | inactive | inactive
O=C(Oc1cccc2cccnc12)c1ccccc1 | 1.67 µM (active) |  | inactive | 9.44 µM (active) | inactive |  |  | 15 µM (active) |  |  | 0.001 µM (active) | 6.17 µM (active) | 
CC(C)[N+](C)(C)CC(O)COc1cccc2ccccc12 (stereo unspecified) | inactive | inactive | inactive |  | inactive | inactive |  | inactive | inactive |  |  |  | inactive
